Screens from PubChem.
FMDV antiviral = antivirals against foot and mouth disease virus. FMDV antiviral cell-based qHTS. 410,000 tested, 1.2% active. Potency, µM (top dose mostly 57.9 µM), for inactives: at the highest dose activity change, negative = inhibition, usual class: inhibitors. AID 1159524; calls by dose curve; tested in HEK293T cells; also: read-out not given here; potency is read from the fitted curve at half-maximal effect; nearly all actives have a fitted effect of over 45% in size
Marburg entry inh = Marburg virus entry inhibition | Marburg virus pseudotyped entry inhibition, cell reporter | Potency, µM (titrated, usually from 37.8 µM), for inactives: top-dose activity change, negative = inhibition, hits mostly inhibitors | 300,000 tested, 1.8% active | AID 540276; calls by dose curve; tested in HEK293 cells; also: potency is read from the fitted curve at half-maximal effect
Vaccinia Venus = vaccinia inhibition (Venus reporter). Vaccinia virus Venus reporter expression, fluorescence. Potency, µM (highest dose often 36.5 µM), for the others: at the highest dose activity change, negative = inhibition, hits mostly inhibitors. 330,000 tested, 0.46% active; calls by dose curve; tested in A549 cells; also: potency is read from the fitted curve at half-maximal effect; nearly all actives have a fitted effect of over 30% in size
HCMV inh = inhibitors of human cytomegalovirus. HFF cells, HCMV-luciferase reporter, 72 h; stronger effect = lower value. activity change, negative = inhibition, % at 57.5 µM. 410,000 tested, 4.5% active; in the data active = activity change below about -60%; inconclusive = no clear call, values can overlap the other calls; inactive = above about -39%
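Screen run at 2 compound doses on HFFs infected with reporter HCMV, MOI 1 PFU/cell. Luciferase activity from cell lysates at 72 h post infection gave inhibition relative to buffer-only and Salinomycin wells.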
VACV mCherry inh = vaccinia inhibition (mCherry reporter); Vaccinia virus mCherry reporter infection, fluorescence; Potency, µM (doses to about 36.5 µM), inactives show top-dose activity change, negative = inhibition, usual class: inhibitors; 310,000 tested, 0.63% active; calls by dose curve; tested in A549 cells; also: potency is read from the fitted curve at half-maximal effect; nearly all actives have a fitted effect of over 35% in size
Lassa entry inh = Lassa virus entry inhibition. AID 540256. Potency, µM (doses to about 37.9 µM), for the others: at the highest dose activity change, negative = inhibition, most hits filed as inhibitors. Lassa virus pseudotype entry inhibition, cell reporter. 300,000 tested, 1.2% active; calls by dose curve; tested in HEK293 cells; also: potency is read from the fitted curve at half-maximal effect; nearly all actives have a fitted effect of over 50% in size
* hit, by the source's call; i = inactive; ? = inconclusive; · = no result shown; [ ] = another dose, or the depositor's remark. Shown are actives, neighbours in structure and some others; about 6.5% of the full set was active somewhere. % is scaled to controls: 0 for no effect and ±100 for the full control effect.

SMILES	FMDV antiviral	Marburg entry inh	Vaccinia Venus	HCMV inh	VACV mCherry inh	Lassa entry inh
O=C(Cc1ccc(OCCC2CCCCC2)cc1)NO	·	·	-15%	·	?	·
Cc1cccc(C)c1NC(=O)CN(C)C(=O)c1ccc(-c2cccc(C(F)(F)F)c2)o1	-14%	?	-10%	-32	-6%	5.6µM*
COC(=O)CC=C1c2ccccc2[C@@H](OC)[C@@H]1C	·	16%[14.2 µM]	·	·	·	?
COc1cc([C@H]2C[C@H](C(F)(F)F)n3ncc(C(=O)O)c3N2)cc(OC)c1OC	·	-7%	·	·	·	·
CSc1ccc(CN2CCC(C(=O)NCc3ccc(C)cc3)CC2)cc1	-20%	16µM*	·	-12	·	?
COc1ccc(NC(=O)c2ccc(-c3ccccc3)cc2)cc1NS(=O)(=O)c1ccc(F)cc1	?	?	?	-95*	-30%	?
O=C(N/C(=C/c1ccc(Br)cc1)C(=O)N1CCOCC1)c1cccs1	22%	0%[46.1 µM]	-14%	-62*	i	18%
O=C(Oc1c(CN2CCOCC2)cc(Cl)c2cccnc12)c1cccs1	-17%	10µM*	?	-98*	?	?
CCCNc1nc(Nc2ccc(C)cc2)nc(N2CCCC2)n1	-28%	15µM*	·	·	·	-30%
Cc1cccc(N=c2oc3cc(O)ccc3cc2C(N)=O)c1	4%	?	?	-61*	-22%	-12%
O=[N+]([O-])c1ccc(Cl)c(S(=O)(=O)Nc2ccc(-c3ccc(N4CCCC4)nn3)cc2)c1	37%	9%	-30%	-64*	i	7%
COc1ccc(Nc2ncc(C(=O)N3CCN(c4ccc(OC)cc4)CC3)c3ccccc23)cc1	-15%	?	-24%	-31	-23%	?
CCOc1c(/C=C(\C#N)C(N)=O)c2ccccc2n1CC	?	?	-22%	-67*	-6%	-4%
CCCCNC(=O)C1(C)CCCCN1C(=O)C1(c2ccc(Cl)cc2)CCCC1 (centres undefined)	·	·	·	-34	·	·
COc1ccccc1-n1nc(-c2ccccc2)c2cnc3cc(C(F)(F)F)ccc3c21	-7%	-1%[46.1 µM]	-6%	-5	-1%	-3%[46.1 µM]
CC(=O)c1ccc(C(=O)Nc2nnc(-c3ccc(Cl)cc3)o2)cc1	-9%	·	-18%	-12	-15%	·
Cc1ccc2nc(SCC(=O)Nc3cc([N+](=O)[O-])ccc3F)[nH]c2c1	-30%	-10%	-25%	-91*	i	-1%
O=C(Cc1ccc(NC(=O)N2CCSc3ncccc32)cc1)NCCc1ccccc1	-14%	·	-3%	0	-4%	24%[46.1 µM]
CC(=O)N1CCN(Cc2nc3cc(NC(=O)c4ccc(Cl)cc4)ccc3n2C)CC1	?	-19%	-22%	-80*	-7%	-17%
O=C(COc1ccccc1Cl)Nc1ccc2nc(SCC(=O)N3CCOCC3)sc2c1	?	?	-14%	-35	-12%	3%[46.1 µM]
CN1/C(=C\C(=O)COc2ccc3c(c2)OCO3)C(C)(C)c2ccccc21	25µM*	-1%	-4%	?	-23%	-18%
O=C(Nc1nnc(C(F)(F)F)s1)c1ccc(Br)s1	-5%	?	?	?	10µM*	?
Cc1nc2nc(SCC(=O)NCCCN3CCCCCC3)nn2c(C)c1Cc1ccccc1	-11%	?	-2%	-65*	i	?
N[C@@H](CCS(=O)O)C(=O)O	5%	·	-7%	·	-8%	·
CC1=C(C(=O)Nc2ccc3[nH]ncc3c2)C(c2ccc(F)cc2)NC(=O)N1 (centres undefined)	·	·	·	·	·	6%
CN(C)S(=O)(=O)c1cccc(NC(=O)CNc2cccc(S(=O)(=O)N3CCCCC3)c2)c1	-6%	·	?	-81*	?	·
CCn1nc(C(=O)O)c(=O)c2c1CC1=C(C2)OCO1	·	5%	·	·	·	·
CC(C)NC(=O)c1ccc2c(c1)nc1n2CCCCC1	29%	·	-7%	69	-10%	?
Cc1nn(-c2ccccc2)c(-n2cccc2)c1C(=O)NCCc1ccc(Cl)cc1	?	-31%[46.1 µM]	-13%	-100*	-20%	-7%[46.1 µM]
